About 1,200 (3.2%) of roughly 38,000 compounds showed an effect of 50% or more. The median lay at about -58%. The sample as a whole holds a higher share of strong results than the screen did.

This assay deals with Plasmodium falciparum. The experiment in a line: Calibr Malaria Delayed Death Assay SOP. Details: scale not given: in the data most compounds retested in dose-response had high values. The class given is functional, organism-based. Particulars: concentration 4.99e-06 (unit not given; other assays of the set use mol/L).
In the case of `Cc1noc(C)c1CN1CC[C@H]2OCC[C@@]2(C(=O)NCC2CC2)C1.O=C(O)C(F)(F)F`, the “Percent Effect” value is recorded as -150.6%.

`Cc1nc(CN2CCCC(NCCOc3ccccc3)C2)no1` (stereo unspecified): the “Percent Effect” value is -60.44%.

Consider `CCC(NC(=O)CNCC(F)(F)F)c1cc(F)ccc1F` (stereo unspecified), for which the “Percent Effect” value is reported as -157%.

Take `CCn1nc(C)c2ccn(CC(=O)NCC3CCCO3)c(=O)c21` (stereo unspecified): the “Percent Effect” value is -59.75%.

Consider `Clc1cc(Cl)cc(CN2CCC(NCc3ncc[nH]3)CC2)c1`, for which the “Percent Effect” value is recorded as 83.8%.

With `Cn1cc(NC(=O)CNC(=O)N2CCN(c3cccc(Cl)c3)CC2)cn1`, the “Percent Effect” value is recorded as -19.66%.

`c1cc2occc2c(N2CCCC(c3nncn3C3CC3)C2)n1` (stereo unspecified): the “Percent Effect” value was found to be -31.64%.

Regarding `NC(=O)C1CN(c2ccc3cc(Br)ccc3n2)CCO1` (stereo unspecified), the “Percent Effect” value is given as -657.4%.

As for `COc1ccc(NC(=O)c2ccc(-n3ncc(C#N)c3N)cc2)cn1`, the “Percent Effect” value was 80.07%.

For the compound `CC[C@H]1CN2CC[C@H]1C[C@@H]2CNC(=O)Nc1cccc(C#N)c1`, the “Percent Effect” value is reported as -82.85%.

Take `Cl.Clc1cccnc1OC1CCNCC1`: the “Percent Effect” value is given as 7.245%.

As to `COCCN(C)[C@@H]1c2ccccc2C2(CCNCC2)[C@H]1O`, the “Percent Effect” value is on record as -111.9%.

For the compound `Cc1nc(CN2CCCC(NCc3nc4ccccc4s3)C2)no1` (stereo unspecified), the “Percent Effect” value is -31.98%.

For `Cc1cc(C(=O)N2CCC3(C2)CN(c2ccsc2)C(=O)CN3C)[nH]n1.O=C(O)C(F)(F)F` (stereo unspecified), the “Percent Effect” value is given as -16.33%.

`c1cc(-c2n[nH]cc2-c2ccnc(N3CCCC3)n2)ccn1`: the “Percent Effect” value turned out to be 80.23%.

For the compound `O=C(Nc1cccc(OCC(F)F)n1)c1ccncc1F`, the “Percent Effect” value was -156.1%.

On to `Cc1cccc(OCC(O)CNCc2c(C)nn(C)c2N(C)C)c1` (stereo unspecified), for which the “Percent Effect” value is recorded as 22.52%.

In the case of `COc1cc(NC(=O)c2ccc(Cl)cc2F)c(C(=O)N(C)C)cc1OC`, the “Percent Effect” value was -107.3%.

As for `O=c1[nH]c(CN2CCOC(Cn3cccn3)C2)nc2ccccc12` (stereo unspecified), the “Percent Effect” value worked out at -93.34%.

As for `CC(c1ccc(Cl)cc1)N1CCN(CCS(C)(=O)=O)CC1` (stereo unspecified), the “Percent Effect” value is -44.52%.

Take `Cc1c(C(C)NC2CSCCSC2)cnn1-c1ccc(F)cc1F` (stereo unspecified): the “Percent Effect” value was -8.599%.

Consider `CO[C@H]1CC[C@H]2[C@H]1OCCN2Cc1ccc(F)cc1.O=C(O)C(F)(F)F`, for which the “Percent Effect” value is listed as -88.16%.

As to `CC(=O)N1CCN(C[C@H]2CC[C@@H](Cc3ccc4ncccc4c3)O2)CC1`, the “Percent Effect” value was -19.65%.

On to `COc1ccccc1C1(CNCc2ccc([S+](C)[O-])cc2)CC1` (stereo unspecified), for which the “Percent Effect” value is reported as 68.71%.

On to `CC/C=C(\C)CN1CCC(CNC(=O)c2ccc(=O)[nH]c2)CC1`, for which the “Percent Effect” value is -93.37%.

Regarding `O=S(=O)(N1CCCC1)N(Cc1ccccc1)CC1CCCO1` (stereo unspecified), the “Percent Effect” value was -64.47%.

With `CCn1ccnc1CN1CCCC(CO)(Cc2cccc(Cl)c2)C1` (stereo unspecified), the “Percent Effect” value came out at 76.24%.

`CN(C)CC1(O)CCN(S(=O)(=O)c2cccc(F)c2)C1` (stereo unspecified): the “Percent Effect” value is 65.12%.

Consider `CNS(=O)(=O)CC(=O)N(Cc1c(F)cccc1Cl)C1CC1`, for which the “Percent Effect” value is -68.94%.

In the case of `CCC(=O)NCC(=O)NCC(C)(C)c1cccc(Br)c1`, the “Percent Effect” value turned out to be 86.82%.

On to `CC(=O)N(C)c1nc(CN2CCCC2Cn2cncn2)cs1` (stereo unspecified), for which the “Percent Effect” value is -120.1%.

Take `CCc1noc(CN(Cc2cccs2)C2CC2)n1`: the “Percent Effect” value was -139.3%.

As for `Cc1cccc(-c2ncc(CNC(C)Cc3ncccc3C)cn2)c1` (stereo unspecified), the “Percent Effect” value is listed as -10.25%.

In the case of `CCN(CC)S(=O)(=O)CC(=O)N1CCc2ccc(F)cc21`, the “Percent Effect” value is recorded as -118.6%.

For the compound `Cc1cccc(C)c1OC1CN(C(=O)C2CCN(C(=O)N(C)C)CC2)C1`, the “Percent Effect” value is on record as -10.34%.

In the case of `COC(=O)C(O)C1CCN(Cc2cccc(-n3cccn3)c2)CC1` (stereo unspecified), the “Percent Effect” value is given as -42.85%.

`CC[C@H]1CN2CC[C@H]1C[C@@H]2CNCc1ccc(OC(F)(F)F)cc1`: the “Percent Effect” value was 85.66%.

With `CCc1nc(CN2CCCN(Cc3noc(C4CC4)n3)CC2)cs1`, the “Percent Effect” value is reported as -72.76%.

On to `Cc1nc[nH]c1CN1CCN(C(=O)C2CC2)[C@H]2CS(=O)(=O)C[C@H]21`, for which the “Percent Effect” value is -108.2%.

For the compound `CC[C@H]1CN(C(=O)CCn2c(C)cccc2=O)CC[C@@]1(C)O`, the “Percent Effect” value was -150.9%.

Turning to `CC(=O)N1CCC2(CC1)CC(NC(=O)N(C)C)c1cc(C)ccc12` (stereo unspecified), the “Percent Effect” value is listed as -69.21%.

Take `CN1CCC(C(=O)N2CCCN(c3cccnn3)CC2)C1` (stereo unspecified): the “Percent Effect” value was determined as -4.513%.

With `Cc1nn(C)c2nc(NCCCN3CCCC(CO)C3)sc12` (stereo unspecified), the “Percent Effect” value was -120%.

Turning to `Cc1ccc(N2CC[C@H]3C[C@H](C(=O)NCc4ccco4)O[C@H]3C2)nn1.O=C(O)C(F)(F)F`, the “Percent Effect” value is given as -18.7%.

Turning to `COc1cc(F)ccc1N1CCN(Cc2nnc(C3CC3)o2)CC1`, the “Percent Effect” value is listed as -5.241%.

With `CC(C)(C)c1ncc(CNCC2CCCn3ccnc32)s1` (stereo unspecified), the “Percent Effect” value is 11.38%.

As to `CCOc1ccc2ccccc2c1CNCC1CCS(=O)(=O)C1.Cl` (stereo unspecified), the “Percent Effect” value is 73.94%.

For the compound `Cc1nn(C)c(N2CCOCC2)c1CNC(C)c1ccccn1` (stereo unspecified), the “Percent Effect” value is on record as -39.11%.

Turning to `CC(NCc1ccc(OCC(N)=O)cc1)c1ccc(Cl)cc1.Cl` (stereo unspecified), the “Percent Effect” value is on record as 12.76%.

For `CCN1CC2(CC1=O)CN(C(=O)c1ccoc1)CCN(C(=O)N(C)C)C2` (stereo unspecified), the “Percent Effect” value was -39.9%.

Consider `O=C(c1ccc(=O)[nH]c1)N1CCCC1c1nc2cc(F)ccc2[nH]1` (stereo unspecified), for which the “Percent Effect” value is reported as -157.5%.

Values taken from ChEMBL document CHEMBL3988442, “University of Dundee, Small-Polar-MMV Screening Library” (2021).
